Compound activity: PubChem, National Center for Advancing Translational Sciences (NCATS)
Compounds with a hit are over-represented: about 11% of the library has one in this group of screens.
MCF10A rereplic – inducers of DNA re-replication in MCF 10A breast cells; MCF 10A DNA re-replication, Hoechst nuclear intensity, 48 h; Potency, µM (highest dose often 46.1 µM), hits mostly activators; 2.9% of 350,000 active; also: nearly all actives have a fitted effect of over 50% in size
RORgamma inh – blocks mouse ROR gamma transcriptional activity | Potency, µM (top dose mostly 53.6 µM), actives largely listed as inhibitors | 5.4% of 310,000 active | P51450 | Drosophila S2 Gal4-RORgamma UAS-luciferase reporter, 20 h; also: nearly all actives have a fitted effect of over 60% in size
Target sequence (P51450 whole entry, looked up, the tested form may be a part): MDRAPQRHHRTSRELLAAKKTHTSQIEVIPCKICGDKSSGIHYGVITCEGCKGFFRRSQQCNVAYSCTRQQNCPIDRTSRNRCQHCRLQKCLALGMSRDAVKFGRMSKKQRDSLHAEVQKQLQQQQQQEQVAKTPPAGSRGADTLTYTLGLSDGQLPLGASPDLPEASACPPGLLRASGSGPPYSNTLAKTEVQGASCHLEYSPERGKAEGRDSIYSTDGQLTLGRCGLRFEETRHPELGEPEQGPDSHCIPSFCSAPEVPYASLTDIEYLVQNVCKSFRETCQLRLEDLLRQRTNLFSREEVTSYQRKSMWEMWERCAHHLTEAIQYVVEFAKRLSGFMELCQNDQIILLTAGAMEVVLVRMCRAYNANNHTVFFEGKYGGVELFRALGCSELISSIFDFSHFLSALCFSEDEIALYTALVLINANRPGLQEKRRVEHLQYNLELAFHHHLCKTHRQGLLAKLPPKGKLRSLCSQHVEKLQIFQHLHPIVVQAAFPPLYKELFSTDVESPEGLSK
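Stable Schneider cell line, Gal4 DNA-binding domain fused to ROR gamma, UAS-luciferase. Cmpd 1 hr RT → CuSO4 700 uM final → 20 hr RT → luciferase reagent 10 min → luminescence.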
IL1B secr inh – inhibitors of inflammasome signaling (IL-1 beta secretion); 4.7% of 360,000 active; AID 743279; THP-1 LPS/ATP IL-1B secretion, AlphaLISA, 16 h; active compounds read low; activity change, % at 57.5 µM; in the data active = activity change below about -50%; inconclusive = mostly about -30% to -49%
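Secreted IL-1B measured by AlphaLISA bead assay after 16 h compound exposure of THP-1 cells; compounds (final up to 57.5 uM) added 1 h before LPS (250 ng/mL) and ATP (1.25 mM) stimulation; lower signal means less secretion.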
SW480 rereplic – inducers of DNA re-replication in SW480 colon cancer cells; Potency, µM (highest dose often 46.1 µM), actives largely listed as activators; 1.8% of 340,000 active; SW480 DNA re-replication, Hoechst DNA content imaging, 48 h; also: nearly all actives have a fitted effect of over 55% in size
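SW480 cells exposed to compounds for 48 hr at 37 C, 5% CO2, then Hoechst-stained 40 min. Nuclear DNA content imaged by fluorescence scanning (405 nm excitation, 500-530 nm emission); re-replication scored as increased high-intensity nuclei.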
VP16 counter – inhibits Gal4-VP16 luciferase reporter, ROR gamma counter-screen; Drosophila S2 Gal4-VP16 UAS-luciferase, luminescence, 20 h; Potency, µM (series often up to 53.6 µM), usual class: inhibitors; 3.5% of 310,000 active; AID 2546;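 also: Gal4-VP16 expression switched on by copper sulfate through the metallothionein promoter; nearly all actives have a fitted effect of over 50% in size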
Numbers stand for hits; – = inactive; ? = inconclusive; · = not tested or not shown; [ ] = dose if it differs, or a comment. Unless noted, calls follow the shape of the dose curve; as a rule, active = well fitted curve in the direction sought with a large enough effect; inconclusive = small, poorly fitted or top-dose-only effect, or another doubt; inactive = no such curve, though single readings can be large; an effect the other way counts as inactive or inconclusive.

SMILES	MCF10A rereplic	RORgamma inh	IL1B secr inh	SW480 rereplic	VP16 counter
CCc1ccc2nc(N(CCCN(C)C)C(=O)c3ccc(C(=O)c4ccccc4)cc3)sc2c1	?	?	-61	–	?
O=C(Nc1ncc(Cc2ccccc2Cl)s1)C1CCCO1 (stereo unspecified)	–	–	–	–	?
COc1ccc(CCNC(=O)c2nn(C)c3c2CS(=O)(=O)c2ccccc2-3)cc1OC	?	–	–	23.1µM	–
NC(=S)n1[nH]c(-c2ccc([N+](=O)[O-])cc2)c(N=Nc2ccc(O)cc2)c1=O	–	–	–	–	–
O=[N+]([O-])c1cccc(N(CC(O)CN2CCCCC2)S(=O)(=O)c2ccccc2)c1 (stereo unspecified)	–	–	?	–	–
COC(=O)[C@H](COC(C)(C)C)NC(=O)O[C@@H]1C(=O)c2ccc(OC)cc2O[C@H]1c1cccc(C(F)(F)F)c1	·	–	·	·	–
COc1ccc(/C=C/C(=O)NCCCc2ccccc2)cc1	–	?	–	–	–
COc1ccc(C(=O)CCN2CCN(c3ccccc3OC)CC2)cc1	2.59µM	–	?	?	2.82µM
O=C(CCc1nnc2n(Cc3ccc(Cl)cc3)c(=O)c3ccccc3n12)NCCN1CCCC1	–	–	-59	–	–
Cc1c(NC(=O)CSc2nnc3c4ccccc4n(CCc4ccccc4)c3n2)c(=O)n(-c2ccccc2)n1C	8.2µM	–	-62	?	–
Cc1ccc(Cl)cc1N1CCN(C(=O)c2ccc(CN3CCOCC3)cc2)CC1	–	–	?	–	–
NC1=NC2(CCCCC2)N=C(Nc2ccc(F)cc2F)N1	–	–	–	–	–
CCC(=O)NC(=S)NNC(=O)c1ccccc1[N+](=O)[O-]	–	18µM	–	–	–
CN(C)Cc1cc2ccccc2c2c1COC2	–	–	?	–	–
C(=N\Nc1nc(-c2ccccn2)nc2ccccc12)/c1ccccc1	·	0.0891µM	·	·	0.501µM
Cc1ccc(S(=O)(=O)N(C)c2ccc3sc(C)nc3c2)cc1	9.2µM	–	–	?	–
Nc1nonc1C(=O)NCCNCc1c(OCc2ccccc2F)ccc2ccccc12	?	–	-81.2	?	–
COc1ccc(CCn2c(N)c(C#N)c3nc4ccccc4nc32)cc1OC	?	–	–	?	–
Cc1ccc2c(c1)/C(=C/c1ccccc1C)C(=O)N2	?	–	-99.9	?	–
C/C(CCN1CCCc2nc(C)c(C)cc21)=N\O[C@@H](C)c1cn([C@@H]2COC[C@@H]2O)nn1	·	–[10 µM]	·	·	–[10 µM]
COc1ccc(CCNC(=O)COc2cc(O)c3c(c2)OC(C)(C)CC3=O)cc1OC	–	–	–	–	–
COc1ccccc1OCC(O)Cn1c(=N)n(CCN2CCCCC2)c2ccccc21 (stereo unspecified)	?	–	-53	?	–
Cc1ccc(Nc2cc(=O)oc3ccccc23)c(C)c1	–	–	–	–	–
CC1CC=CC2C1C(=O)N(Cc1ccccc1)C2c1ccc(Br)cc1F (stereo unspecified)	·	–	·	·	–
Cc1cccc(C)c1OCC(O)Cn1nnc2ccccc21 (stereo unspecified)	?	–	–	–	–
SMILES	MCF10A rereplic	RORgamma inh	IL1B secr inh	SW480 rereplic	VP16 counter
COc1ccc(CNC(=O)c2cc(C3CC3)nc3c2cnn3C(C)C)cc1OC	–	·	–	–	·
Cc1cnc(NC(=O)c2cccs2)s1	–	?	-99	?	?
C=CCn1c(COc2ccc(Cl)cc2)nnc1SCC(=O)NCC(=O)OCC	?	11.2µM	–	–	?
COc1ccc(C(=O)c2cnc3cc4c(cc3c2C)OCO4)cc1	–	?	-56.4	–	–
Cc1cc(C(=O)CSc2nc(N)cc(N)n2)c(C)n1CCc1ccc(F)cc1	?	–	-66.2	–	–
O=C(O)c1c(Cl)cccc1Nc1ccccc1	?	·	–	?	·
COc1cc2oc3ccc(C#Cc4ccccn4)cc3c(=O)c2cc1OC	21µM	·	–	?	·
COc1ccccc1N(CC(=O)NCCSCc1cccc(C)c1)S(=O)(=O)c1ccccc1	18.4µM	–	–	–	–
COc1cc(NC(=O)Nc2nnc([C@H]3C[C@H](O)[C@@H](CO)O3)s2)cc(OC)c1OC	·	·	–	·	·
CC(=O)N1CCC2(CC1)CCN(c1cccc(-c3ccccc3)c1)CC2	·	–	·	·	–
Cc1ccc(-c2nc3cnccn3c2Nc2ccc3c(c2)OCO3)cc1	–	–	–	–	–
Cc1nc(C)c2c(=O)cc(-c3ccccc3)[nH]c2n1	7.9µM	–	–	8.9µM	–
Cc1nc2ccc(S(=O)(=O)NCC(=O)Nc3ccc(F)cc3)cc2s1	–	–	–	?	–
CNc1oc(/C=C/c2cccc(OC)c2)nc1C#N	21µM	–	?	18µM	–
COc1cc(C2Nc3ccc4ncccc4c3C3=C2C(=O)CC(C)(C)C3)cc(OC)c1O (stereo unspecified)	–	–	–	?	–
COC(=O)Cn1c(CN(C)Cc2ccccc2)nc2c1c(=O)n(C)c(=O)n2C	–	?	–	–	13µM
Cn1c2ccccc2c(=O)c2ccc(F)cc21	?	–	-50.6	16.4µM	–
Cc1c(C(=O)Nc2ccc(F)cc2)c2ccccn2c1CCc1ccncc1	–	–	-52	–	?
CC1(C)CC2CC(C)(CN2/C=N/c2sc3c(c2C#N)CC(C)(C)NC3(C)C)C1 (stereo unspecified)	–	–	-88	?	–
CCN(CC(=O)Nc1ccc(NC(C)=O)cc1)C(=O)c1ccc(NC2CC2)c([N+](=O)[O-])c1	–	·	–	–	·
CCOC(=O)c1c(NC(C)=O)sc2c(OC)c(Br)ccc12	?	–	–	?	–
C=C(C)Cn1cnc2cc(C)c(C)cc21	–	11µM	–	–	–
Cc1ccc(NC(=O)c2ccc(-n3cccn3)c([N+](=O)[O-])c2)cc1	–	?	–	–	–
Cc1ccnc2nc(C(=O)OCC(=O)N(Cc3ccccc3)C(C)(C)C)nn12	–	·	–	–	·
COc1cc(CC(=O)Nc2nccs2)cc(OC)c1OC	–	–	–	–	–
Cc1ccc(-c2nn(-c3ccccc3)cc2/C=N/n2c(-c3cccs3)n[nH]c2=S)cc1	–	?	·	?	–
C[C@]12C=CC(=O)C=C1CCC1C2CC[C@@]2(C)C1CCC21OCCO1 (stereo partly specified)	?	·	–	–	·
CC(=NOC(=O)c1ccc(I)cc1)c1nccs1	·	·	–	·	·
Cc1cc(SCC(=O)OCC(=O)N(C)c2ccccc2)nc2ccccc12	?	·	–	?	·
O=C(CN1CCN(C(c2ccccc2)c2ccccc2)CC1)N1CCOCC1	–	–	–	–	–
